Hit rate of the full screen: of about 53,000 sequences, about 3,700 (7%) were called active.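 The calls were made as follows: active = gene knockdowns whose robust z-score for IL-1 alpha signal is at least 2 or at most -2, so actives lie on both sides; inactive = the rest.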 The full list was thinned out, with actives kept by preference.
Assay: Components of the Cytosolic LPS Sensing Pathway: Gene Identification via Genome-wide siRNA Screen;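 also: robust z of the log signal after scaling to non-targeting control siRNA wells of the plate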
Conditions: RAW264.7 macrophages, IL-1a HTRF, actives lie on both sides, screened at 100 nM (by protocol), cells primed 5 h with Pam3CSK4 first
Outline: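 IL-1a HTRF of supernatants after 24 hour LipidA transfection of Pam3CSK4-primed (5 hours) RAW264.7 cells, 48h post-siRNA transfection (100 nM). Scores: percent of plate negative-control median, then log-based robust z-score.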

z-score, active:
GGAUGUUUGCUCUUGAGCGTT against Isoc1 -2.17
GCGUGCUGUGUAAGAGUGUTT against Gja4 -2.5
GGAGUACAUGACCACAGAUTT against Lncpint -2.06
CGCAGAAAGAGCAUCAGAUTT against Atg9a -2.42
GGCUGUGGAAGUGCAGAACTT against Dnmt3a -2.53
GGGAAUUCUCCUGUUUGCUTT against Plp2 -2.22
GGCAAGCUGUAAAAGAUGCTT against Noc3l 3.32
GGAUCUGGUUGGCAAGCAUTT against Krt33a 2.87
CCUAUAGCAGUGGUUUUCATT against Ece2 2.22
GGCACGAUGGUUCAUCCUUTT against Plek2 -2.01
CCUCUCAGAUGGUAUAUAATT against Olfr520 -2.14
GGCUGUGCAAGAUGUUCUATT against Gpr27 3.29
GGUGCAGGACCAUUUCCAUTT against Slc10a6 3.25
CCUUAUAGUCCAGUAUUUUTT against Slf2 2.71
GGAAGAGGUCUUUAAUACATT against Kif4 2.86
GGACAGAUGAUGAAGUUGUTT against Hsp90b1 -2.24
CCCAGUGUCAUUCAGUAUUTT against Phactr3 2.13
GGGUGAUGCCCUUGAAUCUTT against Twf2 2.48
GACUCUAAACCUAGCAGCGTT against Basp1 -2.34
GGAUUUUGUUCUUACAGUUTT against Nfia 2.8

z-score, inactive:
GGAAAGCAAGUCGUAAGCCTT against Mrps10 -0.755
CCAAGGGUUGUUAAGUAUUTT against Cdh26 1.08
GGCUUCCUCCACUCUUUCCTT against Rhbg -1.81
GCACAUUCAGAUGAGGACUTT against Rnf6 -1.05
AGUGUAACUGCAGAAGCCUTT against Olfr207 -1.3
GGCAGAUGGUAUCAGCUGUTT against Cd248 -1.11
CGGGCUAUCUGGAACUAUATT against Sesn1 -0.466
GGUGCUAAGCAUGAAGCCUTT against Stk16 -1.01
GGAUGGAGAUUAUGAAGAGTT against Pcsk9 -0.248
GGUCAGCGUGGAGUCAAUATT against Fam184b -1.92
CGUGCUACAGAUGCGUCAUTT against Exoc8 0.783
GGACUAUCUUUAUGAUGUGTT against Ush1c -0.164
CCUGAUAUUCAUGACCAAATT against Wasf2 -0.0177
GGUGACAUGGAUGUAGCAATT against Fcsk 1.18
GGUUGACCCACUGAAAAUUTT against Marveld1 -0.112
GGACAACAAAGGGAGAUUCTT against Kctd12b 1.43
GGCUCCAAUAAAGUGCCUUTT against Elf3 1.46
GGAUGAGUACACUGAAAGCTT against Nvl 0.544
GGUUAUAAACCAGAAGAGUTT against Mill2 0.807
GCAUACAGCUCAACAGUCATT against Padi2 -0.51
GGUCGAAAUGAUCUCCAACTT against Poli -0.687
GGAAUAUCAGCCAUAAGUUTT against Cplx4 1.78
CCACAUCUUUGACGAGUACTT against Rgs16 -0.145
GCAUAAUAGCGCAAGCUACTT against Ifi47 0.0047
GGGACAAAGAGAUACACAUTT against 9530056K15Rik 1.11
GCGUGCAUAUAUCCAAUGCTT against Tardbp 1.36
GGUUCAGACCAUCUUGGAATT against Bag3 -0.936
GGAUGUCCGGAAGAUGUUUTT against Celf3 -0.284
GGUGUGUUUUGUAUUGAUUTT against Olfr843 0.482
GGUGCACAGAUGUCUUACCTT against Sec24d -0.945
GGAUGAUCAAGACAAGCAGTT against Nobox -0.763
GCACCAGUCGAAUCCUCAATT against Gpr137 -1.46
CGACCUACUUGGGAUGAUGTT against Pea15b 0.683
GGAGUAGUAGCUAUUAUAUTT against Kctd9 1.89
GGAGGUCUACAUUUAUUAATT against Dera 1.31
GCUGCAUAGACUCAUGGUUTT against Znrf1 -0.408
GGAAUGGAAUACAAAGUCATT against Isg20l2 -0.305
GGGAUACAGAUUUUGUUUATT against Olfr1261 -0.116
GGAAGAGAAAGCAAAGUCATT against Ddx19a -0.43
GGCAAAAAGGGAUGUUACCTT against Map1lc3b -0.221
GGAACAGCAGCAGAGUGAATT against Gkap1 -1.09
GCGAGAGUUUUUCUUCAACTT against Hoxc11 0.385
GCUCUUGUAAAUUUGUGAATT against Usp10 -0.331
GCUGAUAACCUGAUCAACGTT against Nars 0.0406
GGGCAGUAAGACCUUCAUGTT against Dhcr24 0.685
CCAAGUACCCUGAGAGUUUTT against Pnpla6 1.46
GGUGCUUAUAUUGCUUCCCTT against Psmb5 -0.147
GCCUCAAUUCCUCUACGCUTT against Sytl1 -1.34
GGAAGAAAAGGGAUAUCAGTT against Xirp1 0.253
GGCACUCCCUAAUGAACUCTT against Adck5 1.42
CGAGAAGGGUCAUAUGAGCTT against Rbp4 -1.84
GGACAACUCAAUUCUAAAATT against 4921522P10Rik -1.22
GGUAUCAGACAGCUGUAACTT against Mptx1 0.359
GGUGGUAAUAGACAAACACTT against Ctdnep1 -0.749
GCAUGAAUCGUGCGAAGAUTT against Zfp871 0.903
CCUCGAUUAUAGCAAUACUTT against Slc16a14 1.36
GAAAUGUCCAUCCAAAAGCTT against Sprr2k 0.602
GGAUUAGGAAUCACAGUAGTT against Fam78a 0.675
GGCCAAAAAGGAGGCACCATT against Rps15 0.662
GCAUUUUAAUGCGCCAGUUTT against Atp2c1 -0.164
GGGAGCUUUGGAAAUUUUATT against Zbtb3 0.451
CCUCUCCUGCUCUGACAUATT against Olfr933 0.541
GGUGUUUGGCGAUAAUAAGTT against Zdhhc15 -0.237
GGAAAGAAUAGCAGCGUGGTT against Echs1 1.14
GCGAGACAAUUGUUAUUGATT against Zmym2 -1.05
GGCCAUGGAAGCUGUUGCUTT against Pgam2 -0.264
GGUUCAGUCAAGAAUUGCUTT against Clec4e 1.68
GCUGUCGAUAGAAAAAAUCTT against Scml2 0.566
GGGCAAUUUGUUCGACCCATT against Abca2 -0.14
GGGCCUGGAAAACAUUGACTT against Ndufa1 -0.316
CCUUCAACACCAGUUUGGGTT against Olfr1393 0.45
GGGUUGUUUGCUGGUUUGUTT against Tmbim4 0.885
GCCUCGAUGCAAGAUGAUGTT against C2cd2l -0.82
GGAGCUUAUCAACUACUAUTT against Cltc -0.181
GGUACGACUUGGAAGAAAUTT against Rock2 -0.415
GGACAAUGCUAAUGAGACCTT against Gcsam -0.176
CCAUCUGCAUCAAGAGAAATT against Kirrel2 0.709
CCAAUGUGCUCAUGCUCUATT against Nodal 1.06
GGGUGUGAAAGUCAAUAAATT against 4930591A17Rik 1.02
GCUGACUAAGGCUUGUAAUTT against Hrnr -0.194
GGUAAAGUGAACUGUACCUTT against Vstm5 0.843
GGAGGACAACAGCAAAACATT against Atoh1 -1.01
GGAUCUGGAAUCACUGUUUTT against Lmnb2 -0.451
GAAAAGAGGAUUCCUUGCATT against Olfr1128 0.726
GGUAACAUCUAUAUAUCACTT against Rb1 1.56
CCUAUAAUGGAGAUGAUACTT against Spty2d1 -0.46
GCUAAACCCAAAAACACAATT against Sim2 1.04
